Compounds with a hit are over-represented: about 2.6% of the library has one in this group of screens.
FLuc inh = firefly luciferase inhibition. Potency, µM (titrated, usually from 57.1 µM), inactives show at the highest dose activity change, negative = inhibition, most hits filed as inhibitors. purified firefly luciferase, luminescence, 8 min. actives 2.2% (n = 72,000). AID 411. P08659; note: potency is the fitted concentration of half-maximal effect; % is set by controls: 0 for no effect and ±100 for the full control effect; nearly all actives have a fitted effect of over 40% in size
Target sequence (P08659 whole entry, looked up): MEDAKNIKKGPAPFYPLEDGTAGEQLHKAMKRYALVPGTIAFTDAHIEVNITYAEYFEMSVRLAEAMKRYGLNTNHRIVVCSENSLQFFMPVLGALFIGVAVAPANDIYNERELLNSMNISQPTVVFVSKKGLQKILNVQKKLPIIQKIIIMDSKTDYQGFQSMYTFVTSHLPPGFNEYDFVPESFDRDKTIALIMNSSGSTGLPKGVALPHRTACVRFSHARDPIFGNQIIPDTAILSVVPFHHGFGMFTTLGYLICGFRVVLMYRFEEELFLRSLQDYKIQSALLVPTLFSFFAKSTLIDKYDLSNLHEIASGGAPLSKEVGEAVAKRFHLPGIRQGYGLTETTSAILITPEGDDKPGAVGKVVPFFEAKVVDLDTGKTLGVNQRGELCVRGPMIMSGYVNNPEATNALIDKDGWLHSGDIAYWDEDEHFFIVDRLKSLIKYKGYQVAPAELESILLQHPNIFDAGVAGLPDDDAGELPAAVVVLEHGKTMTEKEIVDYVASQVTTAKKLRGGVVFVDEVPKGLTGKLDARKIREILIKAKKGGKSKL
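Titration-based qHTS; buffer 50 mM imidazole pH 7.2, 50 mM KCl, 7 mM MgCl2, 10 uM ATP, 0.01% Tween 20, 0.05% BSA; luciferase/luciferin detector mix added after compound; 8 min, ambient; luminescence.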
Bst PK mod = alters activity of Bacillus stearothermophilus pyruvate kinase | purified pyruvate kinase, luminescence ATP production; ribose 5-phosphate activator present at AC10 | Potency, µM | actives 1.2% (n = 51,000) | AID 361; in the data active = potency below about 11 µM; inconclusive = mostly about 12 µM to 25 µM;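 the screen sought inhibitors and activators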;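 note: potency is the fitted concentration of half-maximal effect; scaled between full activation by ribose 5 phosphate and full inhibition by luteolin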
Ub-GFP proteasome = ubiquitin-GFP accumulation via proteasome inhibition | Ubiquitin-GFP reporter cells, proteasome inhibition, GFP fluorescence; response scale: untreated = 0%, 10 µM MG-132 = 100% | Potency, µM (doses to about 45.9 µM), without a hit: at the highest dose activation (GFP accumulation), usual class: activators | 67,000 tested, under 10 active; active = well fitted activation curve with a large enough effect, not every such curve was filed as active; inconclusive = small, poorly fitted or top-dose-only effect, or another doubt; inactive = no such curve, though single readings can be large or run the other way; note: potency is the fitted concentration of half-maximal effect
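Reporter cells (U2OS, ubiquitin-G76V-GFP fusion) are plated overnight, then treated 4 hr at 37 °C with compound titrations from 46 uM down to 2.9 nM. Activity is scaled against untreated cells and 10 uM MG-132.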
HBB splice mod = modulators of hemoglobin beta chain splicing; HBB splicing reporter cell assay, activation; EGFP reporter with mutant IVS2-654 intron; response scale: normalised to 500 nM splice-correcting PNA; Potency, µM (highest dose often 46.1 µM), for the others: at the highest dose activation, actives largely listed as activators; actives 0.06% (n = 65,000); note: potency is the fitted concentration of half-maximal effect; 0% is about no effect
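Compounds were applied for 2 days to HeLa EGFP-654 cells, 500/well in Optimem with 2% FCS. The reporter's EGFP is disrupted by mis-splicing of beta-globin intron IVS2-654. Readout: summed well GFP fluorescence from 488 nm laser scanning; reference was 500 nM antisense […] 654 PNA.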
GFP derepression = epigenetic GFP locus derepression in mouse cells; actives 0.09% (n = 68,000); Potency, µM (doses to about 46.1 µM), for inactives: at the highest dose GFP derepression (activation); mouse C127i GFP locus derepression, cytometry, 30 h; note: % of control where 0% means no effect
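Derepression screen: silenced CMV-GFP reporter in murine C127i cells, 30 h compound incubation at 37 C, washed cells imaged by laser-scanning cytometer to enumerate GFP-expressing objects of 20 to 120 um.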
An asterisk follows results filed as active; i = inactive; u = inconclusive; x = no result given; [ ] = remark or other dose. Unless noted, calls come from the whole dose curve; as a rule, active = well fitted curve in the direction sought with a large enough effect; inconclusive = small, poorly fitted or top-dose-only effect, or another doubt; inactive = no such curve, though single readings can be large; an effect the other way counts as inactive or inconclusive.

SMILES	FLuc inh	Bst PK mod	Ub-GFP proteasome	HBB splice mod	GFP derepression
Cc1ccc(C)n1-n1cnc2sc(-c3ccccc3)cc2c1=O	-2%	>57	-3%	-2%	1%
Cc1ccc(O)c(-c2cc(-c3ccccc3C)[nH]n2)c1	-3%	x	-2%	1%	-3%
COCCNc1ncnc2ccc(-c3ccccc3C)cc12	2%[2.29 µM]	x	-5%	0%	2%[9.22 µM]
COc1ccc(NC(=O)C=C(C)C)cc1Cl	20µM*	x	1%	0%	3%
COC(=O)NC(c1ccco1)[C@]1(C(C)=O)CCCC1=O (some centres undefined)	x	x	x	2%[9.22 µM]	x
COc1ccc(-n2c(=O)cnc3cnc(N(C)C)nc32)cc1	2%[11.4 µM]	x	u	-1%	2%[9.22 µM]
CN(CC(=O)O)Cc1c[nH]c2ccccc12	0%[11.4 µM]	x	-5%[9.17 µM]	1%[9.22 µM]	7%[9.22 µM]
Cc1cnc(CNc2ccnc(-c3ccccc3CN(C)C)n2)cn1	4%[2.29 µM]	x	-1%	-1%	6%[9.22 µM]
O=C(CC1Nc2ccccc2NC1=O)c1ccccc1 (centres undefined)	13µM*	x	-3%	6%	0%
CCOC(=O)c1nn(-c2ccc3c(c2)CCN3C(C)=O)cc1O	10µM*	9.9*	-1%	0%[57.5 µM]	4%
O=C(NC1=NC2CCCCC2N1)c1ccccc1 (centres undefined)	1.3µM*	u	-4%	4%	0%
N#CCCn1c(=O)c(CCc2ccccc2)nc2cnc(N3CCOCC3)nc21	0%[11.4 µM]	x	9%	-1%	2%[9.22 µM]
CCOC(=O)c1ccc2nc(NC(=O)c3ccco3)sc2c1	16µM*	i	-7%	x	-3%
Cc1nnc(NC(=O)Nc2cccc(Cl)c2)s1	-30%	>57	4%	x	-3%
CCCn1cnc2cc(NCc3ccccn3)ccc21	16µM*	x	7%	-1%	x
O=C(Nc1cccc2nsnc12)c1ccc2c(c1)OCCO2	20µM*	x	-8%	0%	1%
O=C(Nc1ccc2c(c1)OCCO2)C1CCN(S(=O)(=O)c2cccc3nsnc23)CC1	2%	9.3*	1%	1%	-4%
CCN(CC)c1ccc(NC(=O)c2ccc(Br)o2)cc1	10µM*	x	-15%[9.17 µM]	0%[0.0738 µM]	0%
CCOc1ccccc1N1CCN(S(=O)(=O)c2ccc(Cl)s2)CC1	2%	u	-6%	3%	0%
CCOc1ccc(C(=O)Nc2cc(C)on2)cc1	10µM*	x	-8%	0%[9.22 µM]	0%
C=CCNc1ncnc2c1[nH]c1ccc(C)cc12	10µM*	u	-4%	-3%[57.5 µM]	0%
CSc1nc2[nH]c3c(c2c2nnnn12)CCCC3	-3%[25.5 µM]	0.78*	x	x	0%[20.6 µM]
COc1nc(C)ccc1-c1noc(-c2ccccn2)n1	u	i	1%	7%	6%
c1ccc(-c2nnc(Cn3c4ccccc4c4nc5ccccc5nc43)o2)cc1	2%	>57	8%	2%	5%
CCn1cnc2sc(-c3ccccc3)cc2c1=O	13µM*	u	3%	-2%[57.5 µM]	4%
SMILES	FLuc inh	Bst PK mod	Ub-GFP proteasome	HBB splice mod	GFP derepression
COc1ccc(-n2c(C)cc(C(=O)CSc3nn4c(=O)c(C(C)(C)C)nnc4s3)c2C)cc1	2µM*	>57	2%	-1%	1%
CCC(=O)Nc1nc2cc(OC)ccc2s1	u	x	-1%	7%	0%
C#CCOCCCC(=O)O	3%[11.4 µM]	x	10%[9.17 µM]	2%[9.22 µM]	2%[9.22 µM]
CCc1ccc(NC(=O)c2cc(CC(C)C)on2)cc1	-14%	x	-1%	0%	x
CCc1c2c(nc3ccc(OC)cc13)OC(C)C2 (centres undefined)	x	x	x	1%	x
CCOC(=O)c1ccc2nc(NC(=O)C(C)C)sc2c1	2%	x	6%	-1%	x
CC(=O)N1CCC2(CCCN(c3cccc(-c4ccccc4)c3)C2)CC1	-2%[11.4 µM]	x	-2%	3%	-2%[9.22 µM]
C[C@H]1[C@H](NC(=O)/C(=N/OC(C)(C)C(=O)O)c2csc(N)n2)C(=O)N1S(=O)(=O)O (stereo in doubt)	x	x	10%[20.5 µM]	2%[20.6 µM]	6%[20.6 µM]
Cn1c(-c2ccc(Br)o2)nc2cc(Br)ccc21	6.3µM*	x	x	1%[0.369 µM]	2%
O=C(O)CCc1nc(-c2cccs2)no1	2%	>57	14%	0%	4%
O=C(c1ccco1)N1C(=O)c2cccc3cccc1c23	1%	>57	1%	1%	0%
NC(=O)c1ccc(-c2ccc(Br)cc2)o1	-24%	5.1*	-7%	0%[57.5 µM]	0%
Nc1ccc(S(=O)(=O)NCCS(=O)(=O)O)cc1	1%[11.4 µM]	x	-7%[9.17 µM]	3%[9.22 µM]	-6%[9.22 µM]
O=C(Nc1nc2ccccc2s1)C1CCCO1 (centres undefined)	-24%	x	-6%	0%[57.5 µM]	-2%
O=C1C(C=NCCCN2CCOCC2)=C(O)c2ccccc21	-2%	x	-10%	0%	-2%
COc1ccccc1NC(=O)Nc1ccc2c(c1)OCCO2	13µM*	i	-3%	1%	5%
O=C(CSCSCC(=O)Nc1ccc2c(c1)OCO2)Nc1ccc2c(c1)OCO2	-16%	>57	-1%	-9%	-2%
N=c1nc(N)nc2n1NC(c1ccc(F)cc1)=CS2	-26%	3.6*	5%	x	1%
CCn1c(SCC(=O)c2ccc3c(c2)OCCO3)nnc1-c1ccco1	16µM*	x	0%	3%	0%
COc1ccc2c(c1)[C@]1(C)CCC[C@](C)(CO)[C@@H]1CC2	3%[11.4 µM]	x	4%	x	0%[9.22 µM]
c1ccc(OCCSc2nnnn2-c2ccccc2)cc1	u	x	-2%	0%[57.5 µM]	2%
Clc1ccc(-c2nc(-c3ccccn3)no2)cc1Cl	3.2µM*	x	0%[9.17 µM]	0%[0.0738 µM]	-2%
O=C(c1ccc2c(c1)OCCO2)C1CCN(S(=O)(=O)c2ccc(F)cc2)CC1	0%	10*	3%	x	-3%
CCc1cccc(NC(=O)Nc2cccs2)c1	16µM*	x	-3%	-2%	0%
CCOc1ccc(-c2nnc(-c3ccncc3)o2)cc1	-21%	2.1*	-6%	x	-2%
Cc1ccc2cc3c(N)c(C(=O)N4CCOCC4)sc3nc2c1	13µM*	11*	0%	x	-2%
CC(=O)CC1OC(=O)C(Br)=C1NCc1ccccc1 (centres undefined)	2%	>57	-3%	6%	13µM*
Cc1ccccc1-c1ccc(C=Nc2c(C)n(C)n(-c3ccccc3)c2=O)o1	16µM*	i	-3%	3%	-4%

Screens (PubChem)
